The panel holds about 83,000 compounds, 20% with a hit somewhere; the sample as a whole holds those more often.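 Cells were grown in 96-well plates and exposed to the test compound at a single concentration for 48 hours; results are reported as percent growth, with values below 10 considered active.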 Unmarked numbers belong to inactive results. The source made the active and inactive calls.

Some test systems named below: HCT-15 colon; HT29 colon; SNB-75 CNS; SNB-19 CNS; U251 CNS; PC-3 prostate; SK-MEL-5 melanoma; UACC-62 melanoma; LOX IMVI melanoma; SK-MEL-28 melanoma; SK-MEL-2 melanoma; EKVX NSCLC; UO-31 renal; TK-10 renal; ACHN renal; A498 renal; CCRF-CEM leukemia; MOLT-4 leukemia; CAKI-1 renal; SN12C renal.
Test in all cases: NCI-60 one-dose screen, 48 h (100 = growth as untreated, 0 = no growth, -100 = all killed)
Conditions in all cases: 10 µM unless noted

Consider `COc1ccc2c(c1)c(CC(=O)[Se]CCC#N)c(C)n2C(=O)c1ccc(Cl)cc1`, for which the growth is -64.7% (active) in the assay with HCT-15 colon; -31.2% (active) with HT29 colon; -30.1% (active) in the assay with SNB-75 CNS; -45.2% (active) in the assay with SNB-19 CNS; 1.11% (active) in the assay with U251 CNS; 17.4% in the assay on PC-3 prostate. Besides, the growth in the assay on SK-MEL-5 melanoma was -73.4% (active); in the assay with UACC-62 melanoma, 41.3%; in the assay with LOX IMVI melanoma, -50.4% (active); in the assay on SK-MEL-28 melanoma it was -1.32% (active); with SK-MEL-2 melanoma it was 9.95% (active); in the assay on EKVX NSCLC it was -82.5% (active). Also, the growth in the assay on UO-31 renal is -21.7% (active); in the assay on TK-10 renal, -74.7% (active); in the assay on ACHN renal, 5.57% (active); in the assay with A498 renal, -42.9% (active); in the assay with CCRF-CEM leukemia, 5.22% (active); with MOLT-4 leukemia it was 0.134% (active).
`Clc1cccc(/C=N/Nc2nc(N/N=C/c3cccc(Cl)c3Cl)nc(N3CCCCC3)n2)c1Cl`: the growth is 65.5% in the assay on HCT-15 colon; 84.3% in the assay on HT29 colon; 104% in the assay with SNB-75 CNS; 95.4% in the assay with SNB-19 CNS; 52.9% with U251 CNS; 70.1% in the assay with PC-3 prostate. Further, the growth was 94.2% with SK-MEL-5 melanoma; 89.8% in the assay with UACC-62 melanoma; 68.3% in the assay with LOX IMVI melanoma; 97.7% with SK-MEL-28 melanoma; 114% in the assay with SK-MEL-2 melanoma; 89% in the assay with EKVX NSCLC. Also, the growth in the assay with UO-31 renal is 93.2%; in the assay on TK-10 renal, 91.2%; in the assay with ACHN renal, 83.7%; in the assay on CAKI-1 renal, 84.1%; with A498 renal it was 92.5%; in the assay on CCRF-CEM leukemia, 71.3%. The growth in the assay on MOLT-4 leukemia is 84.3%.
Regarding `COc1ccc(NC(=O)CSc2nnc(-c3ccc4nc(-c5ccccc5)[nH]c4c3)o2)cc1`, the growth with HCT-15 colon was 92.2%; with HT29 colon it was 108%; in the assay with SNB-75 CNS it was 101%; with SNB-19 CNS, 102%; in the assay on U251 CNS, 102%; with PC-3 prostate it was 105%. Moreover, the growth in the assay on SK-MEL-5 melanoma was 85.9%; in the assay on UACC-62 melanoma, 95%; in the assay on LOX IMVI melanoma, 101%; in the assay on SK-MEL-28 melanoma, 99.7%; in the assay on SK-MEL-2 melanoma, 105%; in the assay on EKVX NSCLC, 94%. In addition, the growth was 85.7% in the assay on UO-31 renal; 121% in the assay with TK-10 renal; 102% in the assay with ACHN renal; 101% in the assay on CAKI-1 renal; 98% in the assay with A498 renal; 91.6% in the assay on CCRF-CEM leukemia. Also, the growth in the assay with MOLT-4 leukemia is 83.5%.
Regarding `O=c1c2ccccc2nc(COc2ccccc2)n1NS(=O)(=O)c1ccc(Cl)cc1`, the growth with HCT-15 colon was 54.4%; in the assay with HT29 colon it was 80%; in the assay on SNB-75 CNS, 36.9%; with SNB-19 CNS, 79.8%; with U251 CNS, 87.8%; in the assay with PC-3 prostate it was 82.7%. In addition, the growth in the assay on SK-MEL-5 melanoma was 94.5%; in the assay with UACC-62 melanoma, 76.9%; with LOX IMVI melanoma, 83.6%; in the assay with SK-MEL-28 melanoma, 87.1%; in the assay on SK-MEL-2 melanoma it was 74.7%; with EKVX NSCLC, 74.8%. For the same molecule, the growth in the assay with UO-31 renal is 62.7%; in the assay on TK-10 renal it was 153%; in the assay on ACHN renal, 92.8%; with CAKI-1 renal, 73.1%; in the assay with A498 renal it was 63.3%; in the assay with CCRF-CEM leukemia, 97%. The growth in the assay with MOLT-4 leukemia was 69.5%.
In the case of `O=C(CN1CCN(c2cc(=O)n(-c3ccccc3)c3ccccc23)CC1)Nc1nc(-c2ccc(Cl)cc2)cs1`, the growth was 39.7% in the assay on HCT-15 colon; 63.8% in the assay on HT29 colon; 67.5% in the assay with SNB-75 CNS; 64% with SNB-19 CNS; 63.8% in the assay with U251 CNS; 35% in the assay with PC-3 prostate. Also, the growth in the assay on SK-MEL-5 melanoma is 5.1% (active); with UACC-62 melanoma, 61.5%; with LOX IMVI melanoma, 58.4%; with SK-MEL-28 melanoma it was 69.2%; with SK-MEL-2 melanoma, 75.6%; in the assay on EKVX NSCLC, 42.7%. Moreover, the growth is 29.5% with UO-31 renal; 62.4% with TK-10 renal; 55.1% in the assay with ACHN renal; 40.7% with A498 renal; 50.7% in the assay with CCRF-CEM leukemia; 29% with MOLT-4 leukemia.
For the molecule `COc1ccc(Cn2cc3c(c2-c2cc(OC)c(OC)c(OC)c2)CCc2c(CN4CCOCC4)noc2-3)cc1`, the growth is 15.3% in the assay on HCT-15 colon; 11.7% with HT29 colon; 18% in the assay with SNB-75 CNS; 27.1% with SNB-19 CNS; 27.9% in the assay with U251 CNS; 31.9% in the assay on PC-3 prostate. Also, the growth is 17.3% in the assay with SK-MEL-5 melanoma; 19.1% in the assay with UACC-62 melanoma; 33.5% in the assay on LOX IMVI melanoma; 60.7% with SK-MEL-28 melanoma; 62.4% in the assay on SK-MEL-2 melanoma; 43.4% in the assay with EKVX NSCLC. In addition, the growth in the assay on UO-31 renal is 39.5%; in the assay on TK-10 renal, 90.1%; with ACHN renal it was 43.4%; in the assay on CAKI-1 renal, 44.6%; with A498 renal it was -0.0936% (active); in the assay on CCRF-CEM leukemia it was 16.3%. The growth in the assay with MOLT-4 leukemia is 22.7%.
As to `CCOC(=O)c1c(Nc2ccccc2)nn2c(-c3cccs3)ccnc12`, the growth was 53.8% in the assay with HCT-15 colon; 80.3% in the assay with HT29 colon; 88.8% in the assay with SNB-75 CNS; 98.2% in the assay with SNB-19 CNS; 88.6% in the assay with U251 CNS; 81% in the assay on PC-3 prostate. Also, the growth with SK-MEL-5 melanoma was 70.9%; with UACC-62 melanoma, 84.6%; in the assay on LOX IMVI melanoma, 73.7%; in the assay with SK-MEL-28 melanoma it was 90.7%; in the assay on EKVX NSCLC, 88.8%; in the assay on SN12C renal, 91%. In addition, the growth in the assay on UO-31 renal is 82.6%; in the assay on TK-10 renal, 107%; in the assay on ACHN renal, 88.3%; with CAKI-1 renal it was 78.8%; in the assay on CCRF-CEM leukemia, 58.8%.
Turning to `Cc1ccc(-c2cc3nc(C(Cl)Cl)nc(-c4ccco4)n3n2)cc1`, the growth in the assay on HCT-15 colon is 14.9%; in the assay with HT29 colon, 0.475% (active); with SNB-75 CNS it was 66.8%; with SNB-19 CNS it was 8.51% (active); in the assay on U251 CNS, 1.02% (active); in the assay on PC-3 prostate it was 4.32% (active). The growth is 90.1% in the assay with SK-MEL-5 melanoma; 37.9% in the assay with UACC-62 melanoma; 92.2% in the assay on LOX IMVI melanoma; 5.86% (active) with SK-MEL-28 melanoma; 83.2% in the assay with SK-MEL-2 melanoma; 5.4% (active) with EKVX NSCLC. In addition, the growth in the assay on UO-31 renal is 33.6%; in the assay on TK-10 renal, 29.2%; in the assay with ACHN renal, -19.9% (active); in the assay on CAKI-1 renal, -5.91% (active); in the assay with A498 renal, -29.1% (active); in the assay with CCRF-CEM leukemia, 89.3%. In the assay on MOLT-4 leukemia, the growth is 94.2%.
